Assay outcomes as filed in PubChem.
A selection: hits, their analogues and other compounds. The true share with any hit is near 19%.
TDP1 inh = TDP1 (human) enzyme inhibition; AID 485290; Q9NUW8; recombinant TDP1, AlphaScreen DNA substrate cleavage; Potency, µM (highest dose often 130 µM), for inactives: top-dose activity change, negative = inhibition, hits mostly inhibitors; 350,000 tested, 0.28% active; further: nearly all actives have a fitted effect of over 40% in size
Target sequence (Q9NUW8 whole entry, looked up): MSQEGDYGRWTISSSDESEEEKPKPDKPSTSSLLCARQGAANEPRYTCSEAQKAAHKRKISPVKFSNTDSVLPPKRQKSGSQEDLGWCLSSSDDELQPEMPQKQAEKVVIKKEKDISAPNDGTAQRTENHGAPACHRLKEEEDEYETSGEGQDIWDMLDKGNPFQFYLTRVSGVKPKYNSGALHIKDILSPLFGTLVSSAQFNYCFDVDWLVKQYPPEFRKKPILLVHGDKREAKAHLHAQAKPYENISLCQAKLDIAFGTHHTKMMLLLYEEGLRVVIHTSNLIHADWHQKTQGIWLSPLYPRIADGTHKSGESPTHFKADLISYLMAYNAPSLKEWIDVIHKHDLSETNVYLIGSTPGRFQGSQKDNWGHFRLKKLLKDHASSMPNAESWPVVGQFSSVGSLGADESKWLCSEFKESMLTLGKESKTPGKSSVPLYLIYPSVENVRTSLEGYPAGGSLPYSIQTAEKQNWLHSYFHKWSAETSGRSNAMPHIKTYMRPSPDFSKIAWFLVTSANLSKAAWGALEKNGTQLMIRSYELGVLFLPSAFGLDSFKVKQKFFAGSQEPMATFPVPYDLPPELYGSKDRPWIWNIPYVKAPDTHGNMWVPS
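Compounds were preincubated with Tdp1 (1 nM final) for 15 min at room temperature before substrate (15 nM final) started a 5 min reaction; beads (10 ug/ml final) were then added for 10 min before AlphaScreen detection.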
TDP1 cell CPT = DT40-hTDP1 cell growth loss with CPT | Potency, µM (top dose mostly 46.2 µM), for inactives: at the highest dose activity change, negative = growth inhibition, hits mostly inhibitors | chicken DT40 Tdp1-/-;hTDP1 cells + 20 nM CPT, ATP luminescence, 48 h | 420,000 tested, 12% active; further: nearly all actives have a fitted effect of over 55% in size
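Chicken DT40 Tdp1-/- cells complemented with human TDP1, 400 cells/well, exposed to compounds plus 20 nM camptothecin for at least 48 h at 37 C; viability read as ATP content by CellTiter-Glo luminescence.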
RORg inh = ROR gamma (mouse) transcription inhibition; Drosophila S2 Gal4-RORgamma UAS-luciferase reporter, 20 h; Potency, µM (highest dose often 53.6 µM), inactives show at the highest dose activity change, negative = inhibition, hits mostly inhibitors; 310,000 tested, 5.4% active; P51450; further: nearly all actives have a fitted effect of over 60% in size
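Luminescence from a UAS-regulated Photinus luciferase reporter in stably transfected Drosophila Schneider cells is measured; decreased signal marks ROR gamma inhibition. Fusion expression is induced by 700 uM copper sulfate for 20 hr.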
DT40 TDP1 no CPT = qHTS for Inhibitors of human tyrosyl-DNA phosphodiesterase 1 (TDP1): qHTS in cells in absence of CPT; Potency, µM (doses to about 46.2 µM), for the others: top-dose activity change, negative = growth inhibition, most hits filed as inhibitors; DT40 Tdp1-/- hTDP1 cells, no CPT, ATP luminescence, 48 h; 420,000 tested, 15% active; further: nearly all actives have a fitted effect of over 55% in size
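DT40 Tdp1-/-;hTDP1 cells, no CPT (DMSO vehicle only), 400 cells/well; compounds pin-transferred; ≥48 hr, 37 °C; CellTiter-Glo 30 min RT dark, luminescence read.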
VP16 counter = counter-screen for ROR gamma inhibitors: Gal4-VP16 reporter | Drosophila S2 Gal4-VP16 UAS-luciferase, luminescence, 20 h | Potency, µM (titrated, usually from 53.6 µM), for the others: top-dose activity, negative = inhibition, most hits filed as inhibitors | 310,000 tested, 3.5% active;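 further: Gal4-VP16 expression switched on by copper sulfate through the metallothionein promoter; nearly all actives have a fitted effect of over 50% in size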
Starred values were filed as active, the others as inactive; [ ] = remark or other dose. The call rests on the fitted dose curve; in most records, active means well fitted curve in the direction sought with a large enough effect; inconclusive means small, poorly fitted or top-dose-only effect, or another doubt; inactive means no such curve, though single readings can be large; an effect the other way counts as inactive or inconclusive. On the % scale 0 is the no-effect control and ±100 the full control effect; potency means the concentration at half of the fitted maximal effect.

For Nc1nc2[nH]c(=O)cnc2c(=O)[nH]1 the results were TDP1 inh 2%.
Cc1ccc(NC(=O)CSc2nc(-c3ccco3)nc3cc(=O)[nH]n23)c(Cl)c1 was read as TDP1 inh 50µM*, TDP1 cell CPT -8%, RORg inh 28%, DT40 TDP1 no CPT 11% and VP16 counter -11%.
COc1cc(-c2noc(C3CC(=O)N(c4cc(C)ccc4C)C3)n2)cc(OC)c1OC (configuration not stated) was read as TDP1 inh 7%, TDP1 cell CPT 18µM* and DT40 TDP1 no CPT 16µM*.
For CC1(C)C(=O)Nc2ccccc2N1C(=O)CSc1nc(-c2ccccc2)cs1 the results were TDP1 inh 3%, TDP1 cell CPT inconclusive, RORg inh 18%, DT40 TDP1 no CPT 15µM* and VP16 counter -10%.
For Cc1sc(NC(=O)c2ccco2)nc1-c1ccc2c(c1)CC(C)N2C(=O)C1CC1 (configuration not stated) the results were TDP1 inh 4%, TDP1 cell CPT 6.3µM*, RORg inh inconclusive, DT40 TDP1 no CPT 3.5µM* and VP16 counter -4%.
For CC(C)CN1CCN(Cc2cn(C)c3ccccc23)CC1CCO (configuration not stated) the results were TDP1 cell CPT inconclusive, RORg inh -25%, DT40 TDP1 no CPT inconclusive and VP16 counter -16%.
For COc1ccc(C=O)cc1C1=CC(=O)C[C@H](c2ccc(Cl)cc2)C1 the results were TDP1 inh 1%, TDP1 cell CPT inconclusive and DT40 TDP1 no CPT inconclusive.
COc1ccc(-c2ccc3c(c2)S(=O)(=O)c2cccc(C(=O)NCCOc4ccccc4Cl)c2C3=O)cc1OC was read as TDP1 inh 28µM*, TDP1 cell CPT 23µM* and DT40 TDP1 no CPT 23µM*.
For CC1(C)C2CC=C(/C=N/NC(=O)c3ccccc3O)C1C2 (configuration not stated) the results were TDP1 inh 2%, TDP1 cell CPT -2%, RORg inh 8.9µM*, DT40 TDP1 no CPT -7% and VP16 counter inconclusive.
For CCOc1cccc(-c2c(C(=O)N/N=C(\C)c3cccs3)nnn2-c2nonc2N)c1 the results were TDP1 inh 1%, TDP1 cell CPT inconclusive, RORg inh inconclusive, DT40 TDP1 no CPT inconclusive and VP16 counter inconclusive.
Screening Cc1cc(NC(=O)CC(C)C)c(=O)n(Cc2c(F)cccc2Cl)c1 returned TDP1 cell CPT -20%, RORg inh 14%, DT40 TDP1 no CPT inconclusive and VP16 counter -5%.
`CCN1C(=O)C2(C(C#N)=C(N)Oc3c2c(C)nn3-c2ccccc2)c2ccccc21` (configuration not stated) gave TDP1 inh 10%, TDP1 cell CPT 18µM*, RORg inh inconclusive, DT40 TDP1 no CPT 16µM* and VP16 counter inconclusive.
COc1ccc(C(O)c2nc3ccccc3n2C)cc1OC (configuration not stated) was read as TDP1 inh 0%, TDP1 cell CPT 9.2µM*, RORg inh -35%, DT40 TDP1 no CPT 12µM* and VP16 counter 6.3µM*.
CCNC(=S)NNC(=O)C1CCCCC1 was read as TDP1 inh 1%, TDP1 cell CPT 5%, RORg inh 13µM*, DT40 TDP1 no CPT -2% and VP16 counter inconclusive.
For CCC(CC)c1nnc(NC(=O)C2CCCO2)s1 (configuration not stated) the results were TDP1 inh 0%, TDP1 cell CPT 5%, RORg inh 2%, DT40 TDP1 no CPT 3% and VP16 counter 0%[10 µM].
CCCCCc1cc(=O)oc2c(C(CCN3CCCC3)c3ccc4c(c3)OCO4)c(OC)cc(OC)c12 (configuration not stated) was read as TDP1 inh 20%, RORg inh inconclusive and VP16 counter inconclusive.
COc1cc(C(=O)N2CCCCC2c2cc(C(=O)NCc3cccnc3)no2)cc(OC)c1C (configuration not stated) was read as TDP1 cell CPT -26% and DT40 TDP1 no CPT inconclusive.
Screening CCCS(=O)(=O)N1CCN(CC2CC3C=CC2C3)CC1 (configuration not stated) returned TDP1 inh -4%, TDP1 cell CPT -8%, RORg inh 24%, DT40 TDP1 no CPT 5.8µM* and VP16 counter -2%.
For CCCCCOc1ccc(C(=O)CCN2CCOCC2)cc1 the results were TDP1 cell CPT 5.8µM*, RORg inh -6%[1.91 µM], DT40 TDP1 no CPT 8.2µM* and VP16 counter inconclusive.
For Cn1c(=O)n(C)c2cc(NC(=O)CCl)ccc21 the results were TDP1 inh 3%, TDP1 cell CPT 10µM*, RORg inh 11µM*, DT40 TDP1 no CPT 12µM* and VP16 counter inconclusive.
O=C1NC2(CCCCC2)N(C(=O)c2ccccc2)C2=C1CCCC2 was read as TDP1 inh 1%, TDP1 cell CPT -8%, RORg inh inconclusive, DT40 TDP1 no CPT -4% and VP16 counter 12%.
Screening O=C(OCC(=O)N1CCN(c2ccccc2)CC1)C1CCCN1S(=O)(=O)c1ccc(Cl)cc1 (configuration not stated) returned TDP1 inh 2%, TDP1 cell CPT inconclusive and DT40 TDP1 no CPT 21µM*.
`Cc1ccc(C(C[N+](=O)[O-])n2nc(C)cc2C)cc1` (configuration not stated) gave TDP1 inh 9%, TDP1 cell CPT 2.1µM*, RORg inh -22%, DT40 TDP1 no CPT 2.6µM* and VP16 counter 2%.
For COc1cccc(-c2ccc(O)c(CNC(c3ccccc3)c3ccc(Cl)cc3)c2)n1 (configuration not stated) the results were TDP1 cell CPT -6% and DT40 TDP1 no CPT -27%.
Screening Cc1nn(Cc2ccccc2)c2sc(C(=O)N3CCN(Cc4ccc5c(c4)OCO5)CC3)cc12 returned TDP1 inh 6%, TDP1 cell CPT 16µM*, RORg inh 16%, DT40 TDP1 no CPT inconclusive and VP16 counter -2%.
COc1ccc(N(C(=O)c2ccncc2)S(=O)(=O)c2ccc(Cl)cc2)cc1 was read as TDP1 cell CPT -7%, RORg inh -3%, DT40 TDP1 no CPT -22% and VP16 counter 1%.
Screening CC(=O)c1ccc(NC(=O)C2CCCN(S(=O)(=O)c3c(C)[nH]c(=O)[nH]c3=O)C2)cc1 (configuration not stated) returned TDP1 inh 0%, TDP1 cell CPT 7%, RORg inh 1%, DT40 TDP1 no CPT 10% and VP16 counter 15%.
Screening Cc1ccc(NC(=O)c2ccccc2NS(=O)(=O)c2ccc(Cl)s2)cc1 returned TDP1 inh 6%, TDP1 cell CPT 23µM*, RORg inh inconclusive, DT40 TDP1 no CPT 15µM* and VP16 counter 20µM*.
Screening O=C(C1=C[C@H](c2ccc(Br)cc2)C[C@H](OCCCCO)O1)N1CCN(Cc2ccccc2)CC1 returned TDP1 inh 4%, TDP1 cell CPT 23µM*, RORg inh inconclusive, DT40 TDP1 no CPT inconclusive and VP16 counter -22%.
CCC(=O)Nc1sc2c(c1C(=O)Nc1cccc(C)c1)CCCC2 was read as TDP1 inh 1%.
